Laboratory results taken from PubChem BioAssay AID1159580 (chemical genetic matrix, 2015).
Values joined by “and” are separate entries in the source; they are usually repeats but may differ in a detail not shown here. Equal values may be shown once. In all, about 5,500 compounds went through this assay and about 2,000 (36%) were called active. About 18% were inconclusive and are not listed. Rule as the data show it: active = normalized growth mostly below about 0.91 (no sharp cut-off); inconclusive = no clear call, values can overlap the other calls; inactive = mostly above about 0.92. This is one part of the list.

Assay: chemical genetic growth profiling, strain panel (AID 1159580);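 also: tested at 20 µM; growth read once vehicle control cultures reached saturation at 30 °C; 1 = growth at the plate median or of vehicle wells; lower values mean less growth of the strain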
Conditions: S. cerevisiae deletion strains, growth OD

Measured: normalized growth

CN(C)C(=O)C(CCN1CCC(O)(c2ccc(Cl)cc2)CC1)(c1ccccc1)c1ccccc1
active: locus YER155C, strain BEM2 (second series), hits give low values 0.843
inactive: locus YAL013W, strain DEP1, hits give low values 1.01 | locus YAL021C, strain ccr4, hits give low values 0.984 | locus YAL026C, strain drs2, hits give low values 0.999 | locus YAL030W, strain snc1, hits give low values 1 | locus YAL040C, strain CLN3, hits give low values 0.979 | locus YBL061C, strain skt5, hits give low values 0.99 | locus YBR009C, strain hhf1, hits give low values 0.993 | locus YBR021W, strain FUR4, hits give low values 0.977 | locus YBR023C, strain chs3, hits give low values 1.01 | locus YBR171W, strain sec66, hits give low values 0.988 | locus YBR229C, strain ROT2, hits give low values 0.997 | locus YBR231C, strain swc5, hits give low values 0.965 | locus YBR279W, strain paf1, hits give low values 0.995 | locus YCL011C, strain gbp2, hits give low values 0.989 | locus YCL016C, strain dcc1, hits give low values 0.994 | locus YCL029C, strain bik1, hits give low values 1.03 | locus YCL061C, strain MRC1 (second series), hits give low values 0.996 | locus YCL061C, strain MRC1, hits give low values 0.988 | locus YCL069W, strain vba3, hits give low values 0.991 | locus YCR088W, strain abp1, hits give low values 1 | locus YDL005C, strain med2, hits give low values 0.988 | locus YDL035C, strain GPR1, hits give low values 0.965 | locus YDL040C, strain nat1, hits give low values 0.994 | locus YDL074C, strain BRE1, hits give low values 0.979 | locus YDL101C, strain DUN1, hits give low values 1 | locus YDL134C, strain PPH21, hits give low values 1.01 | locus YDL185W, strain tfp1, hits give low values 1.02 | locus YDL192W, strain arf1, hits give low values 1.02 | locus YDR001C, strain nth1, hits give low values 1 | locus YDR069C, strain doa4, hits give low values 1 | locus YDR101C, strain arx1, hits give low values 1.01 | locus YDR137W, strain rgp1, hits give low values 1.11 | locus YDR150W, strain NUM1, hits give low values 1.01 and 0.999 | locus YDR159W, strain sac3, hits give low values 0.999 | locus YDR162C, strain NBP2, hits give low values 1 | locus YDR195W, strain ref2 0.949 | locus YDR297W, strain sur2, hits give low values 1 | locus YDR318W, strain mcm21, hits give low values 1.01 | locus YDR334W, strain swr1, hits give low values 1.01 | locus YDR335W, strain msn5, hits give low values 1 | locus YDR363W, strain ESC2, hits give low values 0.967 | locus YDR388W, hits give low values 1.02 | locus YDR392W, strain spt3, hits give low values 0.797 | locus YDR502C, strain sam2, hits give low values 1.01 | locus YEL003W, strain gim4, hits give low values 0.993 | locus YEL037C, strain rad23, hits give low values 1 | locus YEL061C, strain CIN8 (second series), hits give low values 1.01 | locus YEL061C, strain CIN8, hits give low values 1 | locus YER002W, strain NOP16, hits give low values 1.01 | locus YER015W, strain faa2, hits give low values 0.967 | locus YER016W, strain bim1, hits give low values 0.996 | locus YER110C, hits give low values 1.02 | locus YER111C, strain swi4, hits give low values 0.98 | locus YER155C, strain BEM2, hits give low values 1.01 | locus YER167W, strain BCK2, hits give low values 0.981 | locus YFR010W, strain ubp6, hits give low values 0.988 | locus YGL078C, strain dbp3, hits give low values 1.01 | locus YGL086W, strain mad1, hits give low values 0.989 | locus YGL167C, strain pmr1, hits give low values 0.99 | locus YGL173C, strain kem1, hits give low values 0.981 | locus YGL227W, strain vid30, hits give low values 1 | locus YGL240W, strain doc1, hits give low values 0.956 | locus YGL248W, strain PDE1, hits give low values 1 | locus YGL253W, strain hxk2, hits give low values 1.02 | locus YGR078C, strain PAC10, hits give low values 1 and 0.987 | locus YGR135W, strain pre9, hits give low values 1.01 | locus YGR229C, strain SMI1, hits give low values 1.01 | locus YGR252W, strain gcn5, hits give low values 0.871 | locus YHR013C, strain ard1, hits give low values 0.955 | locus YHR027C, strain rpn1, hits give low values 0.999 | locus YHR030C, strain SLT2, hits give low values 1.01 and 0.969 | locus YHR079C, strain IRE1 (second series), hits give low values 1.02 | locus YHR079C, strain IRE1, hits give low values 0.987 | locus YHR094C, strain hxt1, hits give low values 1.01 | locus YHR129C, strain ARP1, hits give low values 1 | locus YHR142W, strain chs7, hits give low values 1.01 | locus YHR200W, strain rpn10, hits give low values 0.997 | locus YIL066C, strain RNR3, hits give low values 1 | locus YIL073C, strain SPO22, hits give low values 1.05 | locus YIL125W, strain kgd1, hits give low values 1.01 | locus YIR030C, strain dcg1, hits give low values 1.02 | locus YJL092W, strain hpr5, hits give low values 0.994 | locus YJL095W, strain BCK1 (second series), hits give low values 0.993 | locus YJL095W, strain BCK1, hits give low values 1 and 0.99 | locus YJL115W, strain asf1, hits give low values 0.978 | locus YJL129C, strain trk1, hits give low values 0.941 | locus YJL134W, strain LCB3, hits give low values 1.01 | locus YJL154C, strain vps35, hits give low values 0.998 | locus YJL164C, strain tpk1, hits give low values 0.994 | locus YJL166W, strain qcr8, hits give low values 0.967 | locus YJL168C, strain set2, hits give low values 1.01 | locus YJL187C, strain SWE1 (second series), hits give low values 1.02 | locus YJR043C, strain POL32, hits give low values 0.986 | locus YJR066W, strain TOR1, hits give low values 0.928
